Active and inactive are the calls of the source. No stated cut-off is given here; in the data, active means inhibition above about 50%; inactive means the rest.
target: Prolyl endopeptidase-like (Mus musculus) (UniProt Q8C167); assay: purified PREPL inhibitors, PREPL inhibitor project, biochemical, gel-based competitive ABPP, fluorescence, HTS hits (AID 624481); details: at 20 µM, stronger effect = higher value
Sequence (Q8C167 whole entry, looked up): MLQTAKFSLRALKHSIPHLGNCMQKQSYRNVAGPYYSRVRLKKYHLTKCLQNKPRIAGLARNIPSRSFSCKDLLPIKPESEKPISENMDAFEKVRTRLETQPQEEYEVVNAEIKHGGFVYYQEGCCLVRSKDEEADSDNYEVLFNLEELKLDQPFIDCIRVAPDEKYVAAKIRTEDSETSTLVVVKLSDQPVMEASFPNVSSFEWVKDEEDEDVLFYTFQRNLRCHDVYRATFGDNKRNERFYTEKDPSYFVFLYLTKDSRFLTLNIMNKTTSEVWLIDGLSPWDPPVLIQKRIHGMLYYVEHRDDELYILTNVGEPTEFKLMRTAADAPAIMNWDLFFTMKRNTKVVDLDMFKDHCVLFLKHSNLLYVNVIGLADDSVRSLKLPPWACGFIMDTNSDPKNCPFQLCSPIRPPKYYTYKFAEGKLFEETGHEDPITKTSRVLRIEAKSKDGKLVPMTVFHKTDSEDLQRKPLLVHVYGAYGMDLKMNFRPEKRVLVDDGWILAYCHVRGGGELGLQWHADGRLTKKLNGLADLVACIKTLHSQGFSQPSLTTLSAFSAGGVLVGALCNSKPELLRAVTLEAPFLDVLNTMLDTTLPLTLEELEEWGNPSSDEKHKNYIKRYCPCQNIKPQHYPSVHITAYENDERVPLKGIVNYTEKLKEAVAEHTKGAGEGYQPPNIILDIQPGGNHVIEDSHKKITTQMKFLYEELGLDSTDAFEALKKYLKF

inhibition, inactive:
CN1CCN(C(=O)C2=C[C@@H](c3ccc(C(F)(F)F)cc3)C[C@@H](OCCCCO)O2)CC1 -28%
CN(C)c1ccc(C=NNC(=S)NCc2ccccc2)cc1 -20%
O=C(C1=C[C@@H](c2ccc(Br)cc2)C[C@@H](OCc2ccc(CO)cc2)O1)N1CCN(Cc2ccc3c(c2)OCO3)CC1 -105%
c1ccc(-c2nc(N3CCCCCC3)c3ccccc3n2)nc1 -104%
COc1ccc(-[n+]2c(C)cc(/C=C3\Sc4ccccc4N3C)cc2C)cc1 -11%
COc1ccc2c(CC(=O)Nc3ccc(N4CCOCC4)cc3)coc2c1 -44%
CC(=O)N1CCN(c2ccc(OC[C@H]3CO[C@](Cn4ccnc4)(c4ccc(Cl)cc4Cl)O3)cc2)CC1 -188%
NC(=O)[C@@H]1CCCNc2c(I)cc([N+](=O)[O-])cc2C(=O)N[C@@H](CCCN=C(N)N)C(=O)N[C@@H](CCCN=C(N)N)C(=O)N1 -77%
CN(C)CCN1C(=O)C(O)=C(C(=O)c2cc3ccccc3o2)C1c1ccc(N(C)C)cc1 (stereo not drawn) -47%
Cc1cc(/C=C2\SC(=Nc3ccc(F)cc3)NC2=O)c(C)n1-c1ccc(S(N)(=O)=O)cc1 28%
O=C(c1ccccc1)N1CCN(c2ccc(NCc3ccc4c(c3)OCO4)cc2)CC1 -17%
CCN1C(=O)/C(=C\N2CCN(c3ccccc3)CC2)SC1=S -14%
CN(C)S(=O)(=O)c1cccc(-c2csc(=Nc3ccccc3)n2CCCN2CCOCC2)c1 -41%

From PubChem BioAssay AID624481 (The Scripps Research Institute Molecular Screening Center, 2012)
